# In the supplement of paper PMC8728848:
# About 410 targets per protein were measured; listed, in parts, are those with the strongest signals and a random draw of the rest.
# B1: rCnSL-proB (Clitocybe nebularis) (protein)
# chain: PTFSPIFALLAFLPFGTLASLLPQTQLVFRINPNLPGPNDVFVGYRGTNNVVGAIYERDGIKDTPMNNGADAELGPGSYITDDLFTAQIFASGSAGNNPGTTATVCKIYADGVQWRGAPKGYLPVLYFGNGQAAEQTRQTYLQGLDIPGTAIRFANLAKTPNQGPTAPRQMVVPSGGLQTLLKASCFPANHAALPQVLSYFNVRAALPPGWNIRTGPEFPNWTN
# How the values were obtained:
# Assay in all cases: glycan array binding signal (z-score within array); higher = stronger binding
# Settings in all cases: glycan notation: IUPAC condensed, linker removed
# [1] = biological target: Fuc(a1-2)Gal(b1-3)GlcNAc6S
# Procedure, shortened: (§1)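 Glycan array data were curated from 3228 arrays in the Consortium for Functional Glycomics database and kept only where the protein sequence was available. Glycan names were converted to IUPAC-condensed notation, and columns mapping to the same glycan were averaged. The binding signal is a within-array Z-score, averaged across arrays of the same protein sequence at different concentrations or buffers and across linkers. Negative Z-scores can be read as non-binding.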
# [2] = biological target: Fuc(a1-2)Gal(b1-3)[Fuc(a1-4)]GlcNAc(b1-2)Man(a1-3)[Fuc(a1-2)Gal(b1-3)[Fuc(a1-4)]GlcNAc(b1-2)Man(a1-3)]Man(b1-4)GlcNAc(b1-4)GlcNAc
# Procedure, shortened: as §1
# [3] = biological target: Fuc(a1-2)Gal(b1-4)[Fuc(a1-3)]GlcNAc(b1-3)GalNAc
# Procedure, shortened: as §1
# [4] = biological target: Fuc(a1-2)[Gal(a1-3)]Gal(b1-3)GlcNAc(b1-2)Man(a1-3)[Fuc(a1-2)[Gal(a1-3)]Gal(b1-3)GlcNAc(b1-2)Man(a1-6)]Man(b1-4)GlcNAc(b1-4)[Fuc(a1-6)]GlcNAc
# Procedure, shortened: as §1
# [5] = biological target: Fuc(a1-2)[Gal(a1-3)]Gal(b1-4)GlcNAc
# Procedure, shortened: as §1
# [6] = biological target: Fuc(a1-2)[GalNAc(a1-3)]Gal(b1-3)GlcNAc(b1-2)Man(a1-3)[Fuc(a1-2)[GalNAc(a1-3)]Gal(b1-3)GlcNAc(b1-2)Man(a1-6)]Man(b1-4)GlcNAc(b1-4)[Fuc(a1-6)]GlcNAc
# Procedure, shortened: as §1
# [7] = biological target: Fuc(a1-2)[GalNAc(a1-3)]Gal(b1-4)GlcNAc(b1-2)Man(a1-3)[Fuc(a1-2)[GalNAc(a1-3)]Gal(b1-4)GlcNAc(b1-2)Man(a1-6)]Man(b1-4)GlcNAc(b1-4)GlcNAc
# Procedure, shortened: as §1
# [8] = biological target: Fuc(a1-2)[GalNAc(a1-3)]Gal(b1-4)[Fuc(a1-3)]GlcNAc
# Procedure, shortened: as §1
# [9] = biological target: Fuc(a1-3)[Gal(b1-4)]GlcNAc(b1-2)Man
# Procedure, shortened: as §1
# [10] = biological target: Fuc(a1-3)[Gal(b1-4)]GlcNAc(b1-6)[Gal(b1-3)GlcNAc(b1-3)]Gal(b1-4)Glc
# Procedure, shortened: as §1
# [11] = biological target: Gal(a1-3)Gal(b1-3)GlcNAc(b1-2)Man(a1-3)[Gal(a1-3)Gal(b1-3)GlcNAc(b1-2)Man(a1-6)]Man(b1-4)GlcNAc(b1-4)GlcNAc
# Procedure, shortened: as §1
# [12] = biological target: Gal(b1-3)GlcNAc(b1-2)Man(a1-3)[Gal(b1-3)GlcNAc(b1-2)Man(a1-6)]Man(b1-4)GlcNAc(b1-4)[Fuc(a1-6)]GlcNAc
# Procedure, shortened: as §1
# [13] = biological target: Gal(b1-3)GlcNAc(b1-3)Gal(b1-4)GlcNAc(b1-2)Man(a1-3)[Gal(b1-3)GlcNAc(b1-3)Gal(b1-4)GlcNAc(b1-2)Man(a1-6)]Man(b1-4)GlcNAc(b1-4)GlcNAc
# Procedure, shortened: as §1
# [14] = biological target: Gal(b1-3)GlcNAc(b1-6)[Gal(b1-3)]GalNAc
# Procedure, shortened: as §1
# [15] = biological target: Gal(b1-3)[Neu5Ac(a2-6)]GalNAc
# Procedure, shortened: as §1
# [16] = biological target: Gal(b1-4)Glc6S
# Procedure, shortened: as §1
# [17] = biological target: Gal(b1-4)GlcNAc(b1-2)[Gal(b1-4)GlcNAc(b1-4)]Man(a1-3)[Gal(b1-4)GlcNAc(b1-2)[Gal(b1-4)GlcNAc(b1-6)]Man(a1-6)]Man(b1-4)GlcNAc(b1-4)GlcNAc
# Procedure, shortened: as §1
# [18] = biological target: Gal(b1-4)GlcNAc(b1-2)[Gal(b1-4)GlcNAc(b1-6)]Man(a1-6)[Gal(b1-4)GlcNAc(b1-2)Man(a1-3)]Man(b1-4)GlcNAc(b1-4)[Fuc(a1-6)]GlcNAc
# Procedure, shortened: as §1
# [19] = biological target: Gal(b1-4)GlcNAc(b1-3)Gal(b1-4)GlcNAc(b1-2)Man(a1-3)[Gal(b1-4)GlcNAc(b1-3)Gal(b1-4)GlcNAc(b1-2)Man(a1-6)]Man(b1-4)GlcNAc(b1-4)GlcNAc
# Procedure, shortened: as §1
# [20] = biological target: Gal(b1-4)GlcNAc(b1-3)Gal(b1-4)GlcNAc(b1-3)Gal(b1-4)GlcNAc(b1-2)Man(a1-3)[Gal(b1-4)GlcNAc(b1-3)Gal(b1-4)GlcNAc(b1-3)Gal(b1-4)GlcNAc(b1-2)Man(a1-6)]Man(b1-4)GlcNAc(b1-4)GlcNAc
# Procedure, shortened: as §1
# [21] = biological target: Gal(b1-4)GlcNAc(b1-3)Gal(b1-4)GlcNAc(b1-3)Gal(b1-4)GlcNAc(b1-2)Man(a1-3)[Gal(b1-4)GlcNAc(b1-3)Gal(b1-4)GlcNAc(b1-3)Gal(b1-4)GlcNAc(b1-2)Man(a1-6)]Man(b1-4)GlcNAc(b1-4)[Fuc(a1-6)]GlcNAc
# Procedure, shortened: as §1
# [22] = biological target: Gal(b1-4)GlcNAc(b1-3)Gal(b1-4)GlcNAc(b1-3)Gal(b1-4)GlcNAc(b1-3)Gal(b1-4)GlcNAc(b1-2)Man(a1-3)[Gal(b1-4)GlcNAc(b1-3)Gal(b1-4)GlcNAc(b1-3)Gal(b1-4)GlcNAc(b1-3)Gal(b1-4)GlcNAc(b1-2)Man(a1-6)]Man(b1-4)GlcNAc(b1-4)[Fuc(a1-6)]GlcNAc
# Procedure, shortened: as §1
# [23] = biological target: Gal(b1-4)GlcNAc(b1-3)Gal(b1-4)GlcNAc(b1-3)Gal(b1-4)GlcNAc(b1-3)Gal(b1-4)GlcNAc(b1-3)Gal(b1-4)GlcNAc(b1-2)Man(a1-3)[Gal(b1-4)GlcNAc(b1-3)Gal(b1-4)GlcNAc(b1-3)Gal(b1-4)GlcNAc(b1-3)Gal(b1-4)GlcNAc(b1-3)Gal(b1-4)GlcNAc(b1-2)Man(a1-6)]Man(b1-4)GlcNAc(b1-4)[Fuc(a1-6)]GlcNAc
# Procedure, shortened: as §1
# [24] = biological target: Gal(b1-4)GlcNAc(b1-3)Gal(b1-4)GlcNAc(b1-3)[Gal(b1-4)GlcNAc(b1-3)Gal(b1-4)GlcNAc(b1-6)]GalNAc
# Procedure, shortened: as §1
binder,measurement,setting,value
B1,glycan array binding signal (z-score),[1],-0.282
same,glycan array binding signal (z-score),[2],3.69
same,glycan array binding signal (z-score),[3],0.251
same,glycan array binding signal (z-score),[4],0.259
same,glycan array binding signal (z-score),[5],-0.77
same,glycan array binding signal (z-score),[6],3.9
same,glycan array binding signal (z-score),[7],-0.08
same,glycan array binding signal (z-score),[8],-0.654
same,glycan array binding signal (z-score),[9],-0.565
same,glycan array binding signal (z-score),[10],-0.826
same,glycan array binding signal (z-score),[11],-0.093
same,glycan array binding signal (z-score),[12],-0.42
same,glycan array binding signal (z-score),[13],3.58
same,glycan array binding signal (z-score),[14],-0.511
same,glycan array binding signal (z-score),[15],0.089
same,glycan array binding signal (z-score),[16],-0.06
same,glycan array binding signal (z-score),[17],3.51
same,glycan array binding signal (z-score),[18],4.49
same,glycan array binding signal (z-score),[19],6.35
same,glycan array binding signal (z-score),[20],4.18
same,glycan array binding signal (z-score),[21],1.76
same,glycan array binding signal (z-score),[22],2.28
same,glycan array binding signal (z-score),[23],0.375
same,glycan array binding signal (z-score),[24],4.08
